A short description of experiment [1]: Her2 expression decrease, cell viability multiplex – SKBR3 breast tumor cells, AlphaScreen, ATP viability, primary screen (AID 461;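 active = Her2 level under about 52% in both replicate screens, with viability over 70% of control, limit read from the data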;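 as to Her2 level: lower value means less Her2 protein in the cells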;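 as to viability: percent of carrier control wells set as 100% viability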). To be noted: SKBR3 Her2 protein level, 18-24 h, measured here: SKBR3 viability, ATP luminescence, at 10 µM. (In general: In Alpha technology, singlet oxygen from a donor bead excites a nearby acceptor bead.)
For experiment [2], the target named is Receptor tyrosine-protein kinase erbB-2 (Homo sapiens) (UniProt P04626). Described as above. To be noted: 18-24 h, at 10 µM, stronger effect = lower value.
Experiment [3] can be described thus: reduced viability of SK-BR-3 breast cancer cells – cell-based, 24 h, human, pilot screen (AID 572).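 Also: compound exposure lasted between 18 and 24 h rather than exactly 24 h; 100% = carrier-treated control wells.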 To be noted: SK-BR-3 viability, CellTiter-Glo luminescence, at 10 µM, stronger effect = lower value. (ATP-based viability assays read luminescence as a measure of living cells.)
Experiment [4] in a line: HUVEC growth inhibition – cell-based, human, primary screen (AID 575;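 active = viability at or below 30% in both replicate assays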;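 also: 100% = median of untreated cell wells with 0.1% DMSO on each plate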). As to conditions: HUVEC proliferation, CellTiter-Glo luminescence, 72 h; at 10 µM; stronger effect = lower value.
Experiment [5] can be described thus: H69AR cell proliferation blockers – human, duplicate replicates, primary screen (AID 580;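 active = viability at or under a set limit in both replicates, limit being median viability minus 3 SD, cut at about 48% in these data, passing the limit was not always enough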;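 also: 100% = mean luminescence of untreated wells and 0% = no signal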). To be noted: H69AR lung tumor cells viability, ATP luminescence, 72 h; at 10 µM; stronger effect = lower value.
The nature of experiment [6]: MRP1 drug-resistance reversers in H69AR cells – cell-based, doxorubicin co-treatment, pilot screen (AID 601;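 active = viability loss from added drug above about 55%, and viability with drug at most 40%, in both replicates, limit read from the data, passing the limit was not always enough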). To be noted: CellTiter-Glo, 72 h, at 10 µM; for differential viability (reversal): stronger effect = higher value.
Experiment [7] can be described thus: yeast transport mutant growth inhibition pilot in 384-well plates, post-Golgi transport modulator project (AID 636; in the data active = inhibition above about 31%). As to conditions: absorbance 615 nm, about 18 h, stronger effect = higher value.
Experiment [8] is described as follows: growth suppression of yeast trafficking mutant, preliminary HTS, modulators of trafficking downstream of Golgi apparatus project, 1536-format plate, OD 615 nm (AID 637; in the data active = inhibition above about 30%). As to conditions: yeast transport mutant growth, absorbance 615 nm, 18 h; stronger effect = higher value.
The nature of experiment [9]: S. cerevisiae growth inhibition in permissive medium (OD615), pilot counter-assay for S. cerevisiae lifespan shortening project, permissive growth control (AID 705;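 active = growth inhibition above 25% in both replicates, a cutoff set 3 SD above the mean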). As to conditions: OD615, 24 h, at 10 µM, stronger effect = higher value.
Experiment [10] is described as follows: S. cerevisiae growth inhibition in restrictive medium, OD615, pilot screen, restrictive growth control, yeast lifespan reduction project (AID 706;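 active = growth inhibition above a set limit, 3 SD over mean compound inhibition, in both replicates, cut at about 43% in these data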;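 also: modified DeaD lifespan yeast strain shifted to restrictive glucose medium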). To be noted: OD615, 48 h, at 10 µM, stronger effect = higher value.
The nature of experiment [11]: doxorubicin toxicity protection in MRP-1 cells – H69AR cells, CellTiter-Glo, duplicate, MRP-1 activator project, pilot screen (AID 807;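 active = viability increase at or above a cutoff of the median across tested compounds plus 3 SD, cut at about 8.5% in these data, passing the limit was not always enough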;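 also: compound pretreatment 18-22 h then 72 h combined with doxorubicin; 0% = doxorubicin alone and 100% = vehicle without doxorubicin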). To be noted: H69AR viability with doxorubicin, CellTiter-Glo luminescence; at 10 µM; stronger effect = higher value.
Experiment [12] can be described thus: viability of HCT116 without oncogenic beta-catenin – human colon tumor cells, pilot screen (AID 823;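 active = cell viability at or below a set limit in both duplicate runs, the limit being the all-compound median minus 4 SD, cut at about 23% in these data, passing the limit was not always enough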;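 also: 0% = wells killed by 20 µM Hyamine and 100% = untreated DMSO cell wells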). To be noted: HCT116 beta-catenin knockout viability, CellTiter-Glo, 60 h; at 10 µM; stronger effect = lower value.
Experiment [13] in a line: viability of PTEN-null HCT116 cells – cell-based, HCT116 clonal line, CellTiter-Glo, pilot screen (AID 824;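 active = viability at or below 27.92% in each of two runs, the all-compound median minus 4 SD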;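 also: 0% = 20 µM Hyamine control and 100% = vehicle cell control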). To be noted: HCT116 PTEN-deleted viability, 60 h, at 10 µM, stronger effect = lower value.
Experiment [14] can be described thus: RAM pathway blockade in budding yeast – dse1pr::URA3 reporter, 5-FOA selection, pilot screen (AID 869;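 active = inhibition over a set limit, the all-compound mean plus 3 SD, in both replicate runs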;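 also: 0% = DMSO wells with no growth and 100% = 10 µM 1-NA-PP1 with full growth; RAM network block rescues cells from 5-FOA so hits raise OD615 growth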). As to conditions: S. cerevisiae dse1pr::URA3 5-FOA growth, OD615, 2 d; at 10 µM; stronger effect = higher value; strain carries analog-sensitive mutant Cbk1 kinase.
Experiment [15] can be described thus: RAM signaling pathway blockade in yeast – S. cerevisiae, Pdr1DBD-CYC8 efflux-inhibited sensitized strain, primary screen (AID 1298;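 active = RAM network inhibition above 8.4% in each of two replicates, 3 SD over the compound average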;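 also: 0% = DMSO untreated cells without growth and 100% = 10 µM 1-NA-PP1 full growth; higher means more yeast growth rescued from 5-FOA killing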). To be noted: S. cerevisiae cbk1-as DSE1-URA3 strain, 5-FOA growth OD615, 2 d; at 50 µM; stronger effect = higher value.
Where [16] appears, read: H69AR cells + 2 uM doxorubicin, measured here: viability with 2 uM doxorubicin, stronger effect = lower value.
[17] abbreviates: H69AR cells, compound alone cytotoxicity.

Records with an inconclusive call do not appear. Activity calls are given as the source filed them.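 The calls were made as follows, unless noted: active = viability at or below 10% of carrier control in both of two separate runs; inconclusive = viability at or below 10% in only one of the two runs; inactive = the rest.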

A word on the viability: it is a read-out of living cells in per cent, often relative to untreated cells. Broadly, the inhibition is the drop in the measured response relative to a control, in per cent.

Receptor tyrosine-protein kinase erbB-2 (Homo sapiens), sequence (P04626 whole entry, looked up): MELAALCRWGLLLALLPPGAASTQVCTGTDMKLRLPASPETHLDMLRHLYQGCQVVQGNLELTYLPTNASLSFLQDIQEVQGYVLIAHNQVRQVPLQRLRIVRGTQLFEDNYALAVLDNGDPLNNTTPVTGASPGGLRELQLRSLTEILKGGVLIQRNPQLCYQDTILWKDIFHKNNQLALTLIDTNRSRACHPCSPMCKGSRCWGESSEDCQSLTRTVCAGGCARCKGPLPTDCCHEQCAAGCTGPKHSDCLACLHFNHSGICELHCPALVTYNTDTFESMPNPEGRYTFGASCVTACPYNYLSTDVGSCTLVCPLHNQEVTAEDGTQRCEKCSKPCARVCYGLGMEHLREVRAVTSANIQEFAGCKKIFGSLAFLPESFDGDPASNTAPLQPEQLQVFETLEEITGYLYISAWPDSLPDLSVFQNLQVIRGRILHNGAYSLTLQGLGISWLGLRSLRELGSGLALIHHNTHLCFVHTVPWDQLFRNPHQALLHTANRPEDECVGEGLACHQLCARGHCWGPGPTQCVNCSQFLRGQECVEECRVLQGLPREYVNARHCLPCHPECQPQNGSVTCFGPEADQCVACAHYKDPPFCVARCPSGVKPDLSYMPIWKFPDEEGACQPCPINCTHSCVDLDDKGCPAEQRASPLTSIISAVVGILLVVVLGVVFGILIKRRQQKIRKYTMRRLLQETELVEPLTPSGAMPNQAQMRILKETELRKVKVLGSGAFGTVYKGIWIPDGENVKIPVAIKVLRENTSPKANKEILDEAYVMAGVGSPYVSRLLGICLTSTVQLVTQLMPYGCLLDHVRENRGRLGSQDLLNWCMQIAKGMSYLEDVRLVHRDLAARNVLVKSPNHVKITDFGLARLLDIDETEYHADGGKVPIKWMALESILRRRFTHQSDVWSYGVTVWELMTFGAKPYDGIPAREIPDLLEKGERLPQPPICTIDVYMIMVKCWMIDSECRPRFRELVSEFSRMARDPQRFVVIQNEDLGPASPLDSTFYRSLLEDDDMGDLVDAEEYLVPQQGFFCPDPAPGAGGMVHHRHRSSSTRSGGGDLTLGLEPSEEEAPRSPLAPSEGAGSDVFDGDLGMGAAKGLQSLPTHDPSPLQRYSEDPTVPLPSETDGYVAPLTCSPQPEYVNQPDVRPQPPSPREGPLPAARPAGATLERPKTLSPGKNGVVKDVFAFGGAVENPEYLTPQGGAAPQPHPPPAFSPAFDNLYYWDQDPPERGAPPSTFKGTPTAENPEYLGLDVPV

In the case of `CCCCCn1c(CN2CCN(C(=O)c3ccco3)CC2)nc2c1c(=O)n(C)c(=O)n2C`, the viability was 96.5% in [1]; 96.5% (inactive) in experiment [3]; 92.8% (inactive) in [4]; 77.5% (inactive) in experiment [5]; 49.5% in experiment [6] (setting [16]); 77.5% in experiment [6] (setting [17]). Moreover, the viability in [12] was 93.6% (inactive); in experiment [13], 93.2% (inactive). Besides, the Her2 level in [2] is 103% (inactive). Besides, the differential viability (reversal) in experiment [6] (H69AR cells + 2 uM doxorubicin) is 27.9% (inactive). In addition, the inhibition in [7] is -5.6% (inactive); in experiment [8], -5.83% (inactive); in experiment [14], -0.2% (inactive). Further, the growth inhibition in experiment [9] was -0.285% (inactive); in [10], -8.78% (inactive). In [11], the viability increase was -2.57% (inactive). In [15], the RAM network inhibition was 1.17% (inactive).

With `CC(C)CCN(C)C1CCN(S(=O)(=O)c2ccc(F)cc2)CC1`, the viability in experiment [1] is 87%; in [3], 87% (inactive); in experiment [4], 107% (inactive); in experiment [5], 81% (inactive); in [6] (setting [16]), 91.6%; in [6] (setting [17]), 81%. The viability in experiment [12] is 97.6% (inactive); in experiment [13] it was 98.5% (inactive). The Her2 level in [2] is 104% (inactive). Also, in [6] (H69AR cells + 2 uM doxorubicin), the differential viability (reversal) was -10.5% (inactive). Moreover, the inhibition in experiment [7] is -1.87% (inactive); in experiment [8] it was -4.33% (inactive); in [14], 0.875% (inactive). The growth inhibition was -7.46% (inactive) in experiment [9] and 10.4% (inactive) in experiment [10]. In addition, the viability increase in experiment [11] was -2.68% (inactive). The RAM network inhibition in [15] was 4.65% (inactive).

Turning to `CC(C)c1nccn1S(=O)(=O)c1cc(Cl)ccc1Cl`, the viability in experiment [1] is 104%; in [3] it was 104% (inactive); in experiment [4], 92.2% (inactive); in [5], 90.3% (inactive); in experiment [6] (setting [16]), 86.3%; in [6] (setting [17]) it was 90.3%. Also, the viability in experiment [12] was 103% (inactive); in experiment [13], 97.2% (inactive). Besides, the Her2 level in experiment [2] was 112% (inactive). For the same compound, the differential viability (reversal) in experiment [6] (H69AR cells + 2 uM doxorubicin) was 3.94% (inactive). The inhibition is -4.03% (inactive) in experiment [7], -3.83% (inactive) in experiment [8] and 1.64% (inactive) in experiment [14]. Besides, the growth inhibition is -4.57% (inactive) in experiment [9] and -1% (inactive) in experiment [10]. Besides, in [11], the viability increase is 0% (inactive). In addition, in experiment [15], the RAM network inhibition was 4.6% (inactive).

Turning to `C=CCSc1nnc(Cc2c(C)[nH]c3ccccc23)o1`, the viability was 90.5% in experiment [1]; 90.5% (inactive) in [3]; 84.7% (inactive) in experiment [4]; 92.2% (inactive) in [5]; 85.3% in experiment [6] (setting [16]); 92.2% in [6] (setting [17]). Further, the viability is 99.7% (inactive) in experiment [12] and 99.5% (inactive) in [13]. Moreover, the Her2 level in experiment [2] was 96% (inactive). The differential viability (reversal) in [6] (H69AR cells + 2 uM doxorubicin) is 6.96% (inactive). Also, the inhibition in [7] is -3.87% (inactive); in experiment [8] it was -2.5% (inactive); in experiment [14] it was -0.545% (inactive). For the same compound, the figures for the growth inhibition in experiment [9] and in experiment [10] were 1.6% (inactive) and 3.4% (inactive), respectively. Besides, the viability increase in experiment [11] was -0.66% (inactive). Moreover, the RAM network inhibition in experiment [15] was 1.36% (inactive).

Regarding `CN1CCc2c(sc3c2C(=O)NC(c2cccc(OC(=O)c4cccs4)c2)N3)C1` (stereo not drawn), the viability in experiment [1] was 81.5%; in experiment [3] it was 81.5% (inactive); in [4] it was 68% (inactive); in experiment [5] it was 85.6% (inactive); in experiment [6] (setting [16]), 94.6%; in [6] (setting [17]), 85.6%. In addition, the viability in experiment [12] was 96.3% (inactive); in experiment [13] it was 93.8% (inactive). In experiment [2], the Her2 level was 78.5% (inactive). Moreover, the differential viability (reversal) in [6] (H69AR cells + 2 uM doxorubicin) is -8.95% (inactive). The inhibition was -5.07% (inactive) in [7], 7.5% (inactive) in [8] and 0.215% (inactive) in [14]. Also, the growth inhibition was 8.64% (inactive) in [9] and 11.5% (inactive) in experiment [10]. The viability increase in [11] was -4.85% (inactive). Further, the RAM network inhibition in experiment [15] is 4.47% (inactive).

On to `CC1CCCN(C(=O)c2cc3c(-c4ccc(Cl)cc4)nn(C)c3s2)C1` (stereo not drawn), for which the viability in experiment [1] was 89%; in experiment [3], 89% (inactive); in experiment [4], 77.4% (inactive); in [5], 92.5% (inactive); in [6] (setting [16]), 91.7%; in experiment [6] (setting [17]), 92.5%. Besides, the viability in [12] was 91.4% (inactive); in experiment [13] it was 93.3% (inactive). In addition, in experiment [2], the Her2 level was 87% (inactive). For the same compound, the differential viability (reversal) in experiment [6] (H69AR cells + 2 uM doxorubicin) was 0.84% (inactive). For the same compound, the inhibition in experiment [7] was -1.54% (inactive); in experiment [8], 3% (inactive); in [14] it was 2.07% (inactive). Also, the growth inhibition in experiment [9] is -9.3% (inactive); in [10], -3.9% (inactive). Besides, in experiment [11], the viability increase is -2.82% (inactive). For the same compound, in experiment [15], the RAM network inhibition was 1.62% (inactive).

Take `COc1ccc(CCNC(=O)c2cnn3ccccc23)c(OC)c1OC`: the viability was 92.5% in experiment [1]; 92.5% (inactive) in [3]; 78.8% (inactive) in experiment [4]; 96.5% (inactive) in [5]; 97% in experiment [6] (setting [16]); 96.5% in experiment [6] (setting [17]). For the same compound, the viability in experiment [12] was 101% (inactive); in experiment [13], 87.8% (inactive). Besides, the Her2 level in experiment [2] is 98.5% (inactive). Besides, the differential viability (reversal) in [6] (H69AR cells + 2 uM doxorubicin) is -0.525% (inactive). Further, the results for the inhibition in experiment [7], in experiment [8] and in experiment [14] were -5.6% (inactive), -2.67% (inactive) and 1.33% (inactive), respectively. The growth inhibition in experiment [9] was -9.7% (inactive); in experiment [10] it was -2.3% (inactive). In addition, the viability increase in experiment [11] was -1.15% (inactive). The RAM network inhibition in [15] is 3.06% (inactive).

Consider `CCOC(=O)N1CCC(N2C(=O)c3ccccc3C2Nc2ccccc2C)CC1` (stereo not drawn), for which the viability was 95.5% in experiment [1]; 95.5% (inactive) in [3]; 84% (inactive) in [4]; 79.8% (inactive) in [5]; 47.8% in [6] (setting [16]); 79.8% in experiment [6] (setting [17]). For the same compound, the viability in experiment [12] is 88.2% (inactive); in experiment [13], 82.5% (inactive). In experiment [2], the Her2 level was 96.5% (inactive). Further, the differential viability (reversal) in experiment [6] (H69AR cells + 2 uM doxorubicin) is 32% (inactive). Further, the results for the inhibition in experiment [7], in experiment [8] and in [14] were -5.2% (inactive), -8.5% (inactive) and 2.58% (inactive), respectively. Moreover, the figures for the growth inhibition in [9] and in [10] were -16.1% (inactive) and -23.2% (inactive), respectively. Besides, the viability increase in experiment [11] was -4.35% (inactive). The RAM network inhibition in experiment [15] is 7.43% (inactive).

Take `COc1cccc(C2C(C(=O)c3ccc(C)o3)=C(O)C(=O)N2CCCN(C)C)c1` (stereo not drawn): the viability in experiment [1] is 99.5%; in experiment [3], 99.5% (inactive); in experiment [4], 100% (inactive); in [5], 108% (inactive); in experiment [6] (setting [16]), 95%; in experiment [6] (setting [17]), 108%. In addition, the viability is 102% (inactive) in experiment [12] and 96.1% (inactive) in [13]. Moreover, the Her2 level in experiment [2] is 90.5% (inactive). Further, the differential viability (reversal) in [6] (H69AR cells + 2 uM doxorubicin) was 12.6% (inactive). Besides, the figures for the inhibition in [7], in [8] and in experiment [14] were -4.73% (inactive), 7.14% (inactive) and -0.125% (inactive), respectively. The growth inhibition in experiment [9] is -10.7% (inactive); in experiment [10], -11.7% (inactive). Also, the viability increase in [11] is -1.16% (inactive). The RAM network inhibition in [15] is 1.67% (inactive).

The record behind these values is PubChem BioAssay.
